Assay outcomes as filed in PubChem.
D3 antag – D3 dopamine receptor (human) antagonism. hit rate 2.5% among 360,000. AID 652054. P35462. max response, negative = inhibition, %. D3R cells, DiscoveRx beta-arrestin luminescence, antagonist mode; hits give low values; in the data active = max response below about -50%; inconclusive = no clear call, values can overlap the other calls
Target sequence (P35462 whole entry, looked up): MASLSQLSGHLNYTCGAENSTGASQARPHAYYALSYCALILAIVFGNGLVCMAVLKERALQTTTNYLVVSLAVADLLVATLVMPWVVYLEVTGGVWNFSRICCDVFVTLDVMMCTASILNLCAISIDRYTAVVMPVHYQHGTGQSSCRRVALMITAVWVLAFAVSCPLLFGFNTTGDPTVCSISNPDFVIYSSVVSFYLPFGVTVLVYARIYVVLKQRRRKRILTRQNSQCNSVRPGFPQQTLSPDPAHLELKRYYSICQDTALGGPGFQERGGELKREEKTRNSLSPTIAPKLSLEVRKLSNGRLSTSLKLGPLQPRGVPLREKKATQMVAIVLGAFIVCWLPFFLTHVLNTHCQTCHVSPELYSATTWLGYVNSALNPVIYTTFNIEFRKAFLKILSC
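Cells expressing the human receptor were seeded at 1500 cells/well, incubated overnight at 37 degrees C in 5% CO2, then exposed to library compounds with dopamine controls for 90 minutes at 37 degrees C before luminescent detection.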
D3 ag – activates the human D3 dopamine receptor. P35462. D3R DiscoveRx beta-arrestin cells, luminescence, 90 min. max activation, %. hit rate 0.58% among 410,000. AID 652048; in the data active = max activation above about 30%
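Agonist mode: compounds and dopamine controls were applied to plated cells for 90 min at 37 degrees C after an overnight attachment at 1500 cells/well. Luminescent read-out followed 30 - 60 minutes at room temperature with DiscoveRx detection reagent.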
TSHR antag – antagonists of human thyroid stimulating hormone receptor; TSHR-expressing cells, TSH-stimulated cAMP HTRF, 2 h; hits give low values; activity change, negative = inhibition, % at 11.5 µM; AID 504810; hit rate 0.2% among 330,000;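 active = activity change below a set negative limit, meaning inhibition stronger than a set level, cut at about -70% in these data; inconclusive = activity change between two set negative limits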
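Read-out is FRET at 665 nm (cryptate excitation 337 nm) from a cryptate-tagged anti-cAMP antibody, competed by cell cAMP against cAMP-d2. Compounds are tested on freshly harvested TSHR cells challenged with 4nM TSH (EC80) for 2 hours at 37 deg C.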
B2AR arrestin – agonists driving beta-arrestin recruitment to human beta2-adrenergic receptor. P07550. beta-arrestin recruitment to beta2AR, cell-based reporter. Potency, µM (highest dose often 46.1 µM), usual class: activators. hit rate 0.02% among 330,000. AID 492947; active = well fitted activation curve with a large enough effect; inconclusive = small, poorly fitted or top-dose-only effect; also: nearly all actives have a fitted effect of over 65% in size
Of the large screens only hits and unclear results are named; the others gave an inactive call. In the library only some 2.9% were active in any assay of this set; here they are far more common.

C(=C\c1ccccc1)/CN1CCN(C(CCc2ccccc2)c2nnnn2C2CCCC2)CC1 (stereo not given)	D3 antag -116 (no result: TSHR antag, B2AR arrestin)
CCOC(=O)CSc1nc2sc3c(c2c(=O)n1-c1ccc(C)cc1)CCN(C)C3	none
CCN(CC)c1ccc2cc(C(C)=O)c(=O)oc2c1	none
CC(C)c1ccc(NC(=O)[C@H](NC(=O)[C@@H]2Cc3ccccc3CN2)c2ccccc2)cc1	D3 antag -97.7
CCCCCCSc1ccc(-c2nc3ccc(Cl)cn3c2NCCCC)cc1OC	TSHR antag -83
COc1ccc(NC(=O)CSc2oc(-c3cccs3)nc2S(=O)(=O)c2ccccc2)c(OC)c1	D3 ag 58.6 (no result: D3 antag, TSHR antag, B2AR arrestin)
O=C(COc1ccc(F)cc1)N1CCC(Cc2ccccc2)CC1	none
COc1ccc(NC(=O)COC(=O)COc2cccc3c2OC(C)(C)C3)cc1	none
C=CCOc1c(Cl)cc(CNc2ccc(C)c(Cl)c2)cc1OC	none (no result: D3 antag, D3 ag)
COc1cccc(NC(=O)C2(C)CCCN2C(=O)C(C)C)c1OC (stereo not given)	D3 ag 75 (no result: TSHR antag, B2AR arrestin)
COc1cc(CN2CCCC(C(=O)N3CCc4ccccc4C3)C2)cc(OC)c1OC (stereo not given)	D3 antag -70
CCOC(=O)N1CCN(c2c(NC3CCN(Cc4ccccc4)CC3)c(=O)c2=O)CC1	D3 antag -51
Cc1ccc(CNS(=O)(=O)c2c(C)nc3sc(C)cn3c2=O)cc1	none (no result: D3 antag, TSHR antag, B2AR arrestin)
COc1ccc(C(NC(=O)C2CCN(CCCOc3ccccc3)CC2)c2ccccn2)cc1 (stereo not given)	D3 antag -109.5 (no result: TSHR antag, B2AR arrestin)
Cc1cccc(NC(=S)N/N=C2/CCCCc3ccccc32)c1	D3 antag -89
Cn1c(N)c(C(=O)/C=C/c2ccccc2)c(=O)[nH]c1=O	none
CN(C(=O)COc1ccc(C(C)(C)C)cc1)C1CCS(=O)(=O)C1 (stereo not given)	D3 antag -64
CCCCCc1cc(=O)oc2c(C(CCN3CCCC3)c3ccc(N(C)C)cc3)c(OC)cc(OC)c12 (stereo not given)	D3 antag inconclusive
N=c1c2c(-c3ccccc3)c(-c3ccccc3)n(Cc3ccco3)c2ncn1Cc1ccccc1	none
CCCNc1ccc(-c2nc(-c3ccncc3)no2)cc1[N+](=O)[O-]	none (no result: D3 antag, TSHR antag, B2AR arrestin)
CCOc1ccc(CNc2ccc(N3CCCC3)cc2)cc1	none
CCOC(=O)C1=NOC2(C1)C(=O)Nc1ccc(OC(F)(F)F)cc12 (stereo not given)	D3 antag -87 (no result: TSHR antag, B2AR arrestin)
Cc1nnc(NC(=O)c2ccc(S(=O)(=O)N(C)Cc3ccccc3)cc2)o1	D3 antag -72
CC1CN(C(=O)COC(=O)c2cncc(Br)c2)CC(C)O1 (stereo not given)	D3 antag -54 (no result: TSHR antag, B2AR arrestin)
Cc1cccc(OCCSc2nc3ccccc3n2CC(=O)N2CCOCC2)c1C	none (no result: D3 antag, TSHR antag, B2AR arrestin)
Fc1cccc(Cc2c(-c3ccccc3)nc3c(Cl)cc(C(F)(F)F)cn23)c1	D3 ag 62 (no result: TSHR antag, B2AR arrestin)
COc1cccc(-n2cc(C(=O)NCc3ccc(C)cc3)c3ccccc3c2=O)c1	none (no result: D3 antag, TSHR antag, B2AR arrestin)
Cc1cc(C(=O)N2CCN(C/C=C/c3ccccc3)CC2)cs1	D3 antag inconclusive
CCOC(=O)CN1C(=O)C(C)(C)Oc2ccc(C(=O)Nc3ccccc3OC)cc21	D3 antag -95
CC(C)Oc1ccc(C(=O)Nc2c(C(=O)Nc3cccc(F)c3)oc3ccccc23)cc1	none (no result: D3 antag, TSHR antag, B2AR arrestin)
Cc1ccc(C(=O)NCCN2CCCC2)cc1	D3 antag inconclusive
O=[N+]([O-])c1ccc(NC(=S)NCCc2ccccc2)cc1	TSHR antag inconclusive
C=C(C)C1CC=C(CN2CCN(Cc3ccccc3)CC2)CC1 (stereo not given)	D3 antag -57
Cc1ccc(NC(=O)CS(=O)CC(=O)N(CC(=O)NC(C)(C)C)c2cccc(C)c2C)cc1 (stereo not given)	D3 ag 32
CCCCn1cc(S(=O)(=O)c2ccc(OC)cc2)c(=O)c2cc(F)c(N3CCOCC3)cc21	none (no result: D3 antag, TSHR antag, B2AR arrestin)
O=C(N/N=C\c1ccc(F)cc1)c1ccc(Cn2cc(Br)c([N+](=O)[O-])n2)o1	none
Cc1cc(F)ccc1NC(=O)C1CCCN(S(=O)(=O)c2ccc3c(c2)CCCC(=O)N3)C1 (stereo not given)	none (no result: D3 antag, TSHR antag, B2AR arrestin)
C=CS(=O)(=O)c1ccc(Oc2ccc(S(=O)(=O)C=C)cc2)cc1	D3 antag -91, TSHR antag -89, B2AR arrestin inconclusive
CN(C)S(=O)(=O)c1ccc2c(c1)N(CC(=O)N1CCN(c3cccc(Cl)c3)CC1)CCS2	none (no result: D3 antag, TSHR antag, B2AR arrestin)
Oc1c(C=NCc2ccc(F)cc2)[nH]c2ccc(Br)c(Cl)c12	none (no result: D3 antag, D3 ag)
CCOC(=O)c1c(C)oc2nc(C)nc(Nc3cc(C)cc(C)c3)c12	none (no result: D3 antag, TSHR antag, B2AR arrestin)
O=C1Cc2ccccc2Sc2cc(OCCCN3CCCCC3)ccc21	D3 antag -53.0
COc1ccc(C(C)(NC(C)=O)c2nc(-c3ccccc3OC)cs2)cc1 (stereo not given)	D3 antag -88 (no result: TSHR antag, B2AR arrestin)
COCCNC(=O)C1(C)CCN(Cc2csc(-c3ccc(Cl)cc3)n2)C1 (stereo not given)	D3 antag -103 (no result: TSHR antag, B2AR arrestin)
